Bioassay records as filed in PubChem BioAssay.
Most compounds without a hit are left out; they make up all but 1.9% or so of the library.
NPSR antag = blocks cAMP signaling of the human neuropeptide S receptor; hit rate 1% among 220,000; CHO-NPSR cells, cAMP TR-FRET, antagonist mode; Q6W5P4; Potency, µM (doses to about 38.3 µM), actives largely listed as inhibitors; further: nearly all actives have a fitted effect of over 50% in size
Target sequence (Q6W5P4 whole entry, looked up): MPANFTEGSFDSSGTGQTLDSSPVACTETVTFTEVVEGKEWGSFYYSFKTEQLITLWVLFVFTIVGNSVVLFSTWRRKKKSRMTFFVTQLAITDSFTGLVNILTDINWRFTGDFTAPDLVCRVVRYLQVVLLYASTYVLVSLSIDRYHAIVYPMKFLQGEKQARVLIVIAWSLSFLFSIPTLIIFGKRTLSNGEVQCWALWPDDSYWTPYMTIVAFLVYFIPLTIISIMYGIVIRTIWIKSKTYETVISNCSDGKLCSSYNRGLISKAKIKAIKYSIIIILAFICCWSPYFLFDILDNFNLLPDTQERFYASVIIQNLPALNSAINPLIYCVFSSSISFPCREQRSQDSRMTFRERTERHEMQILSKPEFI
BRCA1 expr up = BRCA1 expression activation | hit rate 1.1% among 380,000 | MCF7-BRCA1-FFLuc reporter, luminescence, 48 h; response scale: scaled: vehicle 0%, 10 µM genistein 100% | AID 624202 | Potency, µM (titrated, usually from 46.1 µM), hits mostly activators; further: nearly all actives have a fitted effect of over 80% in size
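MCF7-BRCA1-FFLuc cells, 2000/well in phenol-red-free MEM, attached 2 h then treated 48 h at 37 C. Luciferase luminescence read 15 min after reagent; normalized to genistein maximum activation (10microM) and DMSO, concentration-response fitted.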
RXFP1 antag = antagonists of human relaxin receptor RXFP1; activity change, negative = inhibition, % at 57.5 µM; HEK293-RXFP1, relaxin-stimulated cAMP HTRF, 30 min; stronger effect = lower value; AID 1259400; Q9HBX9; hit rate 0.59% among 350,000;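 active means activity change of -60% or lower, but not beyond a set lower limit; inconclusive means change between -60% and -40%, or beyond the set limit; inactive means change above -40%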
RXFP1 agonist = agonists of human relaxin receptor RXFP1; AID 2676; HEK293T-RXFP1 cAMP TR-FRET, 30 min; response scale: percent of porcine relaxin response, buffer zero; Potency, µM (titrated, usually from 57.5 µM), most hits filed as activators; hit rate 0.3% among 370,000; Q9HBX9; further: nearly all actives have a fitted effect of over 60% in size
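cAMP rise read by TR-FRET after 30 min, 37C compound exposure (up to 58 uM) in RXFP1-transfected HEK293 cells with Ro 20174 present. EC50 from Hill-equation fits, with 29 nM porcine relaxin as 100% and buffer as basal.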
Giardia killer = kills Giardia lamblia | Giardia lamblia trophozoite viability | activity change, % at 7.66 µM, hits read low | hit rate 0.15% among 340,000; in the data active means activity change below about -80%; inconclusive means between about -30% and that limit;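 further: parasites exposed to compound for two days anaerobically before the ATP read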
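Viability, read as ATP luminescence: trophozoites at 100 cells/well, compound added, 48 hrs anaerobic at 37 deg C, then 15-30 min room-temperature development before reading.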
IL-2 act = activates IL-2 in a cell-based reporter assay. IL-2 activation reporter assay, cell-based qHTS; stimulated with anti-CD3/CD4/CD28 beads; in transgenic mouse T cells. activation, % (series mostly up to about 46 µM). hit rate 0.065% among 360,000. AID 652025; in the data active means activation above about 50%; inconclusive means mostly about 30% to 49%
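Readout: EGFP and DsRed signals by fluorescent plate cytometry. Unstimulated transgenic mouse T cells received compound 60 min before antibody-bead stimulation, then incubated 18 h at 37 degrees C.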
Numbers stand for hits; i = inactive; ? = inconclusive; nt = not tested or not shown; [ ] = remark or other dose. Unless noted, the call rests on the fitted dose curve; in most records, active means well fitted curve in the direction sought with a large enough effect; inconclusive means small, poorly fitted or top-dose-only effect, or another doubt; inactive means no such curve, though single readings can be large; an effect the other way counts as inactive or inconclusive.

SMILES	NPSR antag	BRCA1 expr up	RXFP1 antag	RXFP1 agonist	Giardia killer	IL-2 act
Cn1cccc1/C=N/NC(=O)c1cccs1	nt	?	i	i	i	i
O=C(CSc1nc2ccccc2s1)CSc1nc2ccccc2s1	i	i	i	i	i	i
O=[N+]([O-])c1ccc(N/N=C/c2cccs2)nc1	nt	4µM	i	nt	i	i
O=[N+]([O-])c1ccc(/C=N/Nc2nc(N3CCCCC3)nc(N3CCCCC3)n2)cc1	?	i	i	i	i	i
O=C(NCCc1ccccc1Cl)c1ccc(Cn2c(=O)c3cccn3c3cccnc32)cc1	nt	nt	i	22.4µM	nt	nt
Cc1ccc2c(c1)COc1c3ccc(C(=O)N[C@@H](CO)C(C)C)cc3nn1-2	i	6.3µM	nt	i	i	i
O=C(CS(=O)(=O)c1ccccc1)Nc1ccc(Cl)cn1	nt	i	i	i	i	i
O=C1NC(=S)S/C1=C\C=C\c1ccc([N+](=O)[O-])o1	7.9µM	i	i	i	-86	i
NC1CCN(c2cccc(Cl)n2)CC1	i	nt	i	nt	nt	nt
COc1ccc(S(=O)(=O)N2CCC(N3CCN(Cc4ccccc4)C(=O)C3=O)CC2)cc1	nt	nt	i	i	nt	nt
O=C(N/N=C/c1ccc([N+](=O)[O-])o1)c1cc(-c2ccc(-c3ccccc3)cc2)nc2ccccc12	i	i	i	i	-97.6	i
Cc1ccccc1C(=O)N/N=C/c1ccc([N+](=O)[O-])s1	i	i	i	i	?	i
C/C(=N\NC(=O)c1csc(C)c1C)c1ccc(C)s1	i	10µM	nt	i	i	i
COc1ccc(N2C(=O)c3ccccc3NC2c2ccc(OC)c(COc3ccccn3)c2)cc1 (stereo not given)	i	6.3µM	i	i	i	i
CC(C)c1ccc(/C=N/N2CCCCC2)cc1	i	i	i	i	i	i
O=C(CC(c1ccccc1)c1ccccc1)Nc1ccc(Cl)cn1	10µM	i	i	i	i	i
Cc1ccc(S(=O)(=O)N2CCN(c3nc(-c4ncccn4)nc4ccccc34)CC2)cc1	nt	i	nt	nt	i	nt
Oc1oc(-c2ccccc2)nc1C=NCc1ccccc1	i	10µM	i	i	i	i
CCOc1cc(CNC(=O)c2ccc(Cn3c(=O)c4cccn4c4cccnc43)cc2)ccc1OC	nt	nt	i	?	nt	nt
COc1cccc(-c2nc3c(C#N)c[nH]n3c2NC2CCCCC2)c1	nt	nt	i	i	nt	nt
COC(=O)c1ccc(NC(=O)Cn2nnc3ccccc32)cc1	i	10µM	i	i	i	i
O=C(c1ccc2c3n(nc2c1)-c1ccc(Cl)cc1CO3)N1CCOCC1	i	6.3µM	nt	i	i	i
COc1ccc(Cl)cc1NC(=O)c1c(NCc2cccnc2)sc2c1CCCC2	nt	nt	i	i	nt	nt
Cc1ccccc1Nc1nc(N)nc(COC(=O)c2ccco2)n1	nt	4µM	i	nt	i	i
COCCNC(=O)c1ccc2c3n(nc2c1)-c1ccc(C)cc1CO3	i	i	nt	i	i	i
SMILES	NPSR antag	BRCA1 expr up	RXFP1 antag	RXFP1 agonist	Giardia killer	IL-2 act
O=[N+]([O-])c1ccc(CSc2nc3ccccc3[nH]2)cc1	i	3.98µM	i	i	i	i
N#Cc1c(-c2ccco2)nc(SCc2ccc(F)cc2)[nH]c1=O	7.94µM	i	i	25.1µM	i	i
CCCC(=O)OCCNc1cc(Sc2nccn2C)c2nonc2c1[N+](=O)[O-]	10µM	i	-81	i	i	i
Cc1cc(C(=O)N2CCCC(C(=O)c3ccc(Oc4ccccc4)cc3)C2)n[nH]1 (stereo not given)	nt	i	-85	i	i	i
Cc1cc(Br)c2[nH]cc(CCNC(=O)c3ccco3)c2c1	nt	i	-88	i	i	i
Cc1ccccc1Nc1cc(C(=O)NC2CCC(C)CC2)c2ccccc2n1 (stereo not given)	nt	nt	i	i	nt	nt
Cc1ccc(C(=O)C2=C(O)C(=O)N(CCCn3ccnc3)C2c2ccc(OC(C)C)cc2)o1 (stereo not given)	?	i	i	16µM	i	i
Cc1cccc(-c2ncc(S(=O)(=O)C(C)(C)C)c(N)n2)c1	i[7.67 µM]	5µM	i	i	i	i
CCC(=O)N1CCN(c2ccccc2NC(=O)c2ccc([N+](=O)[O-])o2)CC1	nt	i	i	i	-90	i
CC(C)C(=O)NNc1nc2ccccc2s1	i	8.91µM	i	i	i	i
COc1cccc(OC)c1C(=O)Nc1nc(-c2ccccc2)cs1	nt	i	i	i	i	i
O=C(NCCc1ccccc1Cl)c1cc2ccccn2n1	nt	nt	i	i	nt	nt
Cn1nc(-c2ccncc2)nc2c(=O)n(C)c(=O)nc1-2	nt	i	nt	nt	-88	nt
COc1ccccc1C(=O)NCCC(=O)NC1CCC(C)CC1 (stereo not given)	nt	8.9µM	i	i	i	i
CCC(Sc1nc2cc3c(cc2c(=O)n1CCCC(=O)NCc1ccc(OC)cc1)OCO3)C(=O)NCCCOC (stereo not given)	nt	nt	-77.2	i	nt	nt
O=[N+]([O-])c1c(NCCCO)cc(Sc2nc3ccccc3s2)c2nonc12	?	i	-73	i	i	i
COc1ccc(C(=O)n2nc(-c3ccco3)nc2NCc2cccs2)cc1OC	nt	nt	i	i	nt	nt
CC(=O)OCC(=O)[C@@]12OC3(CCCC3)O[C@@H]1C[C@H]1[C@@H]3CCC4=CC(=O)C=C[C@]4(C)[C@@]3(F)[C@@H](O)C[C@@]12C	3.98µM	i	nt	i	i	i
CSc1ccc(CNC(=O)Cc2csc3ccccc23)cc1	nt	nt	i	i	nt	nt
O=C(O)CSC1=NS(=O)(=O)c2ccccc21	nt	i	nt	nt	i	nt
CC(C)(C)NCC(=O)N/N=C/c1ccc(OCc2ccccc2)cc1	i	10µM	i	i	i	i
CCc1sc(C(=O)Nc2nc(-c3ccccn3)cs2)cc1C	nt	i	-68.8	nt	i	i
COc1cc(/C=C2\SC(=O)N(CCN)C2=O)ccc1OS(=O)(=O)c1cc(C)ccc1C	?	i	-72	i	i	i
COc1ccc(C(=O)Nc2cc(C(C)C)c(O)c(S(=O)(=O)c3ccc(OC)cc3)c2C)cc1	nt	5.62µM	nt	i	nt	nt
CC(C)COc1ccc(C(=O)Nc2ccc([N+](=O)[O-])cc2)cc1	i	i	i	i	i	i
SMILES	NPSR antag	BRCA1 expr up	RXFP1 antag	RXFP1 agonist	Giardia killer	IL-2 act
Cc1ccc(C)c(NC(=O)Nc2csc3c2CCCC3)c1	nt	nt	i	i	nt	nt
COC(=O)C(C)(C)ONC(=O)Nc1ccccc1Br	i	i	nt	i	i	i
CC(=O)CSc1nc2ccccc2s1	i	13µM	i	i	i	i
Cc1nc(NC(=O)Nc2ccc(Cl)cc2)sc1C	i	5.6µM	i	i	i	i
CC12CCC(=O)N1C(C(=O)N1CCN(S(=O)(=O)c3ccc(Br)cc3Cl)CC1)CS2 (stereo not given)	nt	i	-66	i	i	i
CC(C)(C)c1ccc(NC(=O)CSc2nnc3scc(-c4ccccc4)n23)cc1	nt	nt	i	i	nt	nt
CCOC(=O)CNC(=O)c1sc(NC(=O)c2cccc(F)c2)nc1C	i	8.9µM	i	i	i	i
CCc1nc(SCc2ccc(Cl)cc2)n[nH]1	i	?	i	i	i	i
O=C(CCc1ccccc1)n1nc(-c2ccco2)nc1SCc1ccccc1	i	10µM	i	i	i	i
O=C1CC2(CCCCC2)CC(=O)N1CCc1ccccc1	nt	i	i	nt	i	i
